Compound activity as filed in PubChem BioAssay.
HCV inh = inhibitors of hepatitis C virus infection; Huh7.5.1 HCVcc-Cre infection, luciferase reporter, 44 h; Potency, µM (highest dose often 41.8 µM), inactives show top-dose activity change, negative = inhibition, hits mostly inhibitors; 340,000 compounds, 3.4% hits; AID 651820
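Infectious HCV cell culture screen: compound-treated cells (1,000/well, pre-plated 4 h) are infected with HCVcc-Cre at roughly 0.5 moi and grown 44 h. Infection is quantified by luciferase signal after 15 min substrate incubation at room temperature.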
AMA1 RON2 block = AMA1-RON2 (P. falciparum) interaction inhibition; AlphaScreen AMA1-biotinylated RON2 peptide binding; Potency, µM (top dose mostly 58.2 µM), for the others: top-dose activity change, negative = inhibition, most hits filed as inhibitors; 360,000 compounds, 0.2% hits;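 also: 0% = vehicle wells and -100% = peptide control; nearly all actives have a fitted effect of over 45% in size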
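AMA1 (3D7) with his tag at 25 nM final met compounds first, then biotinylated RON2 peptide at 25 nM; detection used donor plus acceptor beads, 10 µg/mL apiece, read by AlphaScreen after 30 min at room temperature.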
AmpC detergent = AmpC beta-lactamase inhibition with detergent present. AmpC hydrolysis of nitrocefin, absorbance 480 nm, 0.01% Triton. Potency, µM (doses to about 114 µM), for the others: at the highest dose activity change, negative = inhibition, hits mostly inhibitors. 370,000 compounds, 0.041% hits. AID 485294;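 also: 0% = no-compound wells and -100% = no-enzyme wells; nearly all actives have a fitted effect of over 25% in size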
Target sequence (P00811 whole entry, looked up): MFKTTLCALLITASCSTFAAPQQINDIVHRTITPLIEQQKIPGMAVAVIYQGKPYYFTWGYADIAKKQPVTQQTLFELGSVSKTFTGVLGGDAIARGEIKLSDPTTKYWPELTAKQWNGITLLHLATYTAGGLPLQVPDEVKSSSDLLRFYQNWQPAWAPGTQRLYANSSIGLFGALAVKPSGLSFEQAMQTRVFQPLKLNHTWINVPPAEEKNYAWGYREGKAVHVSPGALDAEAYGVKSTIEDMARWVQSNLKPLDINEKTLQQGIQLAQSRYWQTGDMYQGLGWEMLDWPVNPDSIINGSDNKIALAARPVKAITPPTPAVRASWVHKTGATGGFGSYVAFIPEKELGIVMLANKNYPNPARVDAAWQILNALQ
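20 mM phosphate pH 7.0 + 0.01% (detergent screen) or 0.0001% Triton X-100; 5.3 nM AmpC reagent; cpd preinc 15 min RT; nitrocefin (800 uM stock) to start; A480 q20 s × 4 min; Activity was normalised to no-enzyme and no-compound control wells.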
Pf growth 96h = P. falciparum growth inhibition at 96 hours; P. falciparum luciferase reporter growth, 96 h; Potency, µM (titrated, usually from 28.7 µM), for the others: top-dose activity change, negative = inhibition, hits mostly inhibitors; 320,000 compounds, 6.9% hits; AID 504834
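Plates of compound plus infected erythrocytes (2% hematocrit, 0.05% parasitemia final) incubate 96 hours, 37 C, 5% CO2. Detection reagent added; reduced luminescence from the parasites' luciferase reporter flags inhibition.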
AmpC no deterg = blocks E. coli AmpC beta-lactamase in detergent-free assay; AmpC nitrocefin hydrolysis, absorbance 480 nm, 0.0001% Triton; Potency, µM (doses to about 57.1 µM), without a hit: at the highest dose activity change, negative = inhibition, usual class: inhibitors; 330,000 compounds, 0.52% hits; P00811;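 also: plate controls were no compound for no effect and no enzyme for full effect; nearly all actives have a fitted effect of over 20% in size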
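AmpC (5.3 nM in the dispensed reagent) in 20 mM phosphate pH 7.0 with 0.01% (detergent screen) or 0.0001% Triton X-100 was preincubated with compounds for 15 min at room temperature. Nitrocefin was then added from an 800 uM solution, and hydrolysis was followed at 480 nm.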
Pf growth 48h = inhibits P. falciparum growth in the first generation, 48 h | P. falciparum luciferase growth in erythrocytes, 48 h | Potency, µM (top dose mostly 28.7 µM), for inactives: at the top dose activity change, negative = inhibition, hits mostly inhibitors | 310,000 compounds, 5.9% hits
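Read-out is firefly luciferase luminescence from an integrated reporter in P. falciparum, so falling signal marks reduced parasite growth. Infected erythrocytes were at 2% hematocrit and 0.1% parasitemia (final) in Albumax-supplemented RPMI 1640.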
* = called active by the depositor; i = inactive; ? = inconclusive; . = no result given; [ ] = dose if it differs, or a comment. This is a sample that favours compounds with a hit; in the whole collection about 11% have one here. Calls follow the shape of the dose curve; as a rule, active = well fitted curve in the direction sought with a large enough effect; inconclusive = small, poorly fitted or top-dose-only effect, or another doubt; inactive = no such curve, though single readings can be large; an effect the other way counts as inactive or inconclusive. Unless noted, % is scaled to controls: 0 for no effect and ±100 for the full control effect; potency is read from the fitted curve at half-maximal effect.

SMILES	HCV inh	AMA1 RON2 block	AmpC detergent	Pf growth 96h	AmpC no deterg	Pf growth 48h
Cc1nn(-c2ccccc2)c(C)c1C(=O)OCC(=O)N1CCN(S(=O)(=O)c2ccccc2)CC1	7%	15%	-14%	-17%	19%	-13%
O=C(Nc1nc(-c2cccnc2)cs1)c1cccc([N+](=O)[O-])c1	?	21%	2%	?	-33%	0%
CC(=O)NNC(=O)c1[nH]c2ccc(Cl)cc2c1-c1ccccc1	9%	72%	5%	19%	83%	5%
Cc1ccc(NC(=O)COc2cccc(-n3cnnn3)c2)cc1S(=O)(=O)N1CCOCC1	11µM*	-5%	3%	?	-26%	13µM*
Cn1cccc1-c1cc(C(=O)N/N=C/c2ccccc2Cl)[nH]n1	-16%	48%	-8%	0%	-42%	-3%
Cn1ncc(Cl)c1C(=O)N/N=C/c1cccc(OC2CSC2)c1	-3%	10%	5%	-10%	-6%	1%
CCOc1ccc(N(C)S(=O)(=O)c2ccc(C)c(C(=O)NCc3cccs3)c2)cc1	14µM*	-1%	8%	?	-36%	?
CC(=O)Nc1ccc(NC(=S)NC(=O)C2CC2)cc1	22%	-2%	?	18%	-23%	?
COc1cccc(N2CCN(Cc3cc(=O)oc4cc(C)ccc34)CC2)c1	.	.	15%	.	.	.
COc1ccc(-c2noc(C3CCCN(C(=O)Nc4ccccc4)C3)n2)cc1 (centres undefined)	?	3%	2%	3%	-11%	3%
O=C(Cn1cc(S(=O)(=O)N2CCCC2)c(S(=O)(=O)N2CCCC2)c1)Nc1cccc(F)c1	.	.	-4%	.	.	.
CN1CCN(S(=O)(=O)c2ccc(NC(=O)c3csc4ccccc34)cc2)CC1	10µM*	-9%	-10%	.	54%	4.7µM*
N#Cc1nc(Cc2ccccc2)oc1N1CCN(c2cccc(Cl)c2)CC1	-9%	-23%	?	18%	-27%	-17%
Cc1nn2c(-n3ccnc3)c3c(nc2c1-c1ccccc1)CCC3	?	-10%	-8%	-3%	-1%	7%
Cc1ccc2cc(CN(Cc3ccc4c(c3)OCO4)Cc3nnnn3Cc3ccco3)c(=O)[nH]c2c1C	?	-4%	0%	?	-2%	8.3µM*
Cc1ccc(OCc2ccc(Br)cc2)c([N+](=O)[O-])n1	.	.	0%	473%	-2%[2.29 µM]	i
CCN1CCN(c2ccc(S(=O)(=O)N3CCCCC3)cc2NC(=O)COc2ccc(Cl)cc2)CC1	?	-11%	-6%	?	72%	8.3µM*
COc1cccc(-c2c(NC(=O)c3ccco3)oc3ccccc3c2=O)c1	0.32µM*	5%	0%	40%	-42%	12%
COc1ccc(OC)c(NC(=O)CN2C(=O)CC(C)Sc3ccccc32)c1 (centres undefined)	.	.	0%	.	.	.
COCCn1nnnc1CN1CCC(NC(=O)c2ccc(Br)cc2)CC1	-4%	5%	-9%	-58%	-11%	?
Cc1cccc(C)c1NC(=O)CCCn1nc(C)c2c(C)n(-c3ccccc3)nc2c1=O	-22%	-1%	-1%	12µM*	-12%	-16%
Cc1cc(=O)oc2cc(OCc3ccc(C(=O)OCC(=O)Nc4ccccc4OC(F)F)cc3)ccc12	?	?	-3%	0%	22µM*	-13%
COc1cccc(C2CC(c3ccc(F)cc3)Nc3nc(N)nn32)c1 (centres undefined)	8%	-4%	-12%	1%	40µM*	0%
C=C(C)CN(CC)C(=O)c1ccc(OC2CCN(S(=O)(=O)N(C)C)CC2)cc1	-28%	-6%	-9%	4.1µM*	109%	0%
Cc1nn(C)c2c1c(C(F)(F)F)cc(=O)n2CC(=O)NC(C)(C)C	.	.	7%	.	.	.
SMILES	HCV inh	AMA1 RON2 block	AmpC detergent	Pf growth 96h	AmpC no deterg	Pf growth 48h
COc1ccc(/C=N/OCC(=O)Nc2cc(C)on2)cc1OC	-10%	11%	0%	13%	-14%	7%
CCOC(=O)CSc1nc(NCc2ccco2)c2ccccc2n1	-78%	-3%	?	5%	-4%	-2%
CCN(CC)c1ccc(S(=O)(=O)N(CC)CC)cc1NC(=O)C1CCCC1	?	8%	5%	?	7%	15µM*
COc1ccccc1CNC(=O)c1c(-c2ccccc2)nn(-c2ccccc2)c1C	?	-12%	1%	9.3µM*	-3%	.
COc1ccc(NC(=O)Cn2c(=O)n(Cc3ccccc3)c(=O)c3sc4ccccc4c32)cc1	.	.	-1%	.	.	.
CCc1ccc(CN2CCC(C(=O)Nc3cccc(-c4nnc(C)s4)c3)CC2)o1	-18%	-28%	-10%	34%	68%	?
CCOc1ccccc1N1CC(C(=O)NCCC2=CCCCC2)CC1=O (centres undefined)	?	-10%	.	.	.	.
COc1ccccc1-c1c(C)oc2c(CN3CCN(C)CC3)c(O)ccc2c1=O	3%	13%	?	-17%	-36%	-18%
COc1ccccc1NC(=O)Nc1nc(CC(=O)N2CCN(c3ccccc3)CC2)cs1	13µM*	-3%	-13%	?	20%	12µM*
C=CCOc1c(Cl)cc(CNCCCN2CCOCC2)cc1OC	?	14%	?	?	-7%	-11%
CCOC(=O)C[n+]1c(C)ccc2c1CCC2	-11%	8%	?	8.3µM*	-5%	-6%
O=C(Cn1cc(C(F)(F)F)ccc1=O)N1CCN(S(=O)(=O)c2ccc(Cl)cc2)CC1	10%	14%	-1%	?	-6%	2.9µM*
Cc1cccc(NC(=O)Cn2c(=O)n(CCC(=O)NC3CCCC3)c(=O)c3ccccc32)c1	11%	7%	?	2.1µM*	-13%	4%
O=C(CN1CCCC1)NCc1ccccc1	10%	-3%	-3%	13µM*	-18%	-162%
COc1ccc2c(c1)OC[C@H]1[C@H]2N2C(=O)c3cc(Br)ccc3NC(=O)[C@@]2(C)[C@H]1c1ccccc1	?	-6%	-5%	5.2µM*	-44%	1.7µM*
CC(CN(C)C)CN1c2ccccc2Sc2ccc(C(F)(F)F)cc21 (centres undefined)	.	.	.	?	.	15µM*
